PubChem BioAssay
Values joined by “and” are separate entries in the source; they are usually repeats but may differ in a detail not shown here. Identical values can stand only once. Some compounds were tested as several samples or in several runs, with calls that do not always agree. Active and inactive are the calls of the source. Rule as the data show it, unless noted: active = nuclear beta-catenin stimulation mostly above about 4.2% (no sharp cut-off); inactive = mostly below about 10%.

Tests used:
[1] = stimulators of nuclear beta-catenin in C2C12, primary screen, imaging, WNT3A-conditioned medium, mouse C2C12, NPC library (AID 1117326); settings: stronger effect = higher value; also: reference of the scale not given here
[2] = stimulators of insulin release from INS-1E, primary screen, cell-based, 5 mM glucose, NPC library (AID 1117329;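 active = compound raises insulin release from rat beta cells at 5 mM glucose, no numeric limit stated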; also: reference of the scale not given here); settings: rat INS-1E insulin secretion, at 10 µM, stronger effect = higher value
[3] = growth inhibition of GSK3B-pretreated HCT116 cells – cell-based, CellTiter-Glo, 0.2 to 20 µM (AID 1117336;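 active = compounds lowering colon cancer cell viability after pretreatment blocking the GSK3B kinase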); settings: HCT116 viability after GSK3B inhibitor, at 20 µM, stronger effect = higher value
[4] = inhibition of endothelial tube formation, primary screen, imaging, VEGF stimulated, CD31 staining, tube area, NPC library (AID 1117340;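 active = compound that reduces growth-factor-driven endothelial tube area in a mixed cell culture, no cutoff stated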); settings: VEGF-stimulated ADSC/ECFC co-culture, at 10 µM, stronger effect = higher value
[5] = glucagon-like peptide 1 release enhancers, primary assay, NCI-H716 cell line, NPC library (AID 1117341;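 active = compound raises GLP1 secretion from the human gut endocrine cells, with no numeric limit stated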; also: reference of the scale not given here); settings: NCI-H716 cells, at 10 µM, stronger effect = higher value
[6] = HCT116 colon cancer cell growth inhibition, primary screen, CellTiter-Glo luminescence, NPC library (AID 1117342;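 active = compounds that lower survival of HCT116 colon cancer cells in the luminescence readout, no numeric limit stated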); settings: at 20 µM (top of the series)
[7] = CellTiter-Glo luminescent readout of SW480 viability loss, NPC library primary (AID 1117343;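 active = compounds that lower viability of the colon cancer cells in the luminescence readout, with no numeric limit stated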); settings: CellTiter-Glo luminescence; at 20 µM (top of the series)
[8] = decreased DLD-1 cellular survival, CellTiter-Glo luminescent readout, NPC compound collection, primary HTS (AID 1117346;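 active = compounds that lower survival of DLD-1 colon cancer cells in the luminescence readout, no cutoff given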); settings: DLD-1 viability, CellTiter-Glo luminescence; at 20 µM (top of the series)

Row | SMILES | nuclear beta-catenin stimulation ([1]; at 10 µM) | nuclear beta-catenin stimulation ([1]; stimulation, at 2 µM) | insulin secretion stimulation [2] | viability decrease [3] | tube area decrease [4] | GLP1 secretion stimulation [5] | inhibition of viability [6] | viability decrease (inhibition) [7] | viability decrease (inhibition) [8]
1 | CCCCCCCCCCCCCCCCCCO | 0.4% (inactive) | -0.4% | -1.7% (inactive) | -15.2% (inactive) | -3.6% (inactive) | 1.9% (inactive) | -11.1% (inactive) | 0.9% (inactive) | -5.65% (inactive)
2 | Nc1ccc(S(=O)(=O)NCc2ccccc2)cc1 | 0.8% (inactive) | 1.8% | -2.5% (inactive) | -8.1% (inactive) | -5.2% (inactive) | 0.6% (inactive) | -18.3% (inactive) | 37.6% (inactive) | 10.1% (inactive)
3 | OC[C@@H](O)[C@H](O)[C@H](O)[C@@H](O)CO | 0.7% (inactive) and 2.5% (inactive) | -0.3% and 1% | 0.1% (inactive) and 1.8% (inactive) | -25.2% (inactive) and 11.4% (inactive) | 3.7% (inactive) and 50.5% (active) | 0.3% (inactive) and -1.2% (inactive) | -3.33% (inactive) and -2.5% (inactive) | 4.1% (inactive) and 1.5% (inactive) | -1.5% (inactive) and -4.9% (inactive)
4 | COc1ccc2cc1Oc1cc3c(cc1OC)CC[N+](C)(C)[C@H]3Cc1ccc(cc1)Oc1c(OC)c(OC)cc3c1[C@@H](C2)[N+](C)(C)CC3 | 0.3% (inactive) | -0.1% | 0.65% (inactive) | 13.2% (inactive) | 3.3% (inactive) | 2.3% (inactive) | 7.8% (inactive) | 14% (inactive) | 6.2% (inactive)
5 | CCCCC(O)/C=C(C)/C=C/C=C/C(=O)N1CCCC1=O (stereo not given) | -1% (inactive) | -0.4% | 0.3% (inactive) | 1.6% (inactive) | 17.5% (inactive) | 1.3% (inactive) | 37.5% (inactive) | 59.3% (active) | -19.2% (inactive)
6 | Cc1nc2n(c(=O)c1CCN1CCC(C(=O)c3ccc(F)cc3)CC1)CCS2 | 0.2% (inactive) | -0.8% | 0.2% (inactive) | 38% (inactive) | 14.8% (inactive) | 5.4% (inactive) | 67.6% (active) | 29.6% (inactive) | 33.5% (inactive)
7 | FC1(F)C(F)(F)C(F)(F)C2(F)C(F)(F)C(F)(F)C(F)(F)C(F)(F)C2(F)C1(F)F (stereo not given) | -0.7% (inactive) | 0.3% | 1.3% (inactive) | 17% (inactive) | 10.2% (inactive) | -0.8% (inactive) | -2.93% (inactive) | 21.7% (inactive) | -11.3% (inactive)
8 | O=C(NN1CCCC1)NS(=O)(=O)c1ccc(Cl)cc1 | -0.5% (inactive) | -0.1% | 33.9% (active) | -3.1% (inactive) | 7% (inactive) | -1.1% (inactive) | 14.2% (inactive) | 0% (inactive) | -2.8% (inactive)
9 | NC(=Nc1ccccc1)Nc1ccccc1 | 0.2% (inactive) | 1.4% | 13.9% (inactive) | 24.6% (inactive) | 10.1% (inactive) | 2.8% (inactive) | -1% (inactive) | 77.3% (active) | 75.2% (active)
10 | CO/N=C(/C(=O)N[C@@H]1C(=O)N2C(C(=O)O)=C(Cn3nnc(C)n3)CS[C@H]12)c1csc(N)n1 | -0.1% (inactive) | -1% | 3.2% (inactive) | 2.9% (inactive) | 13.4% (inactive) | 0.9% (inactive) | -1.5% (inactive) | 10.8% (inactive) | 1% (inactive)
11 | C#CC(C)(CC)OC(=O)c1ccccc1C(=O)O (stereo not given) | 3.1% (inactive) | 1.3% | -0.2% (inactive) | -19% (inactive) | -5.2% (inactive) | 3.4% (inactive) | 5.2% (inactive) | 11.9% (inactive) | -12.1% (inactive)
12 | COc1ccc([C@@H]2Sc3ccccc3NC(=O)[C@@H]2O)cc1 | 7.8% (inactive) | 0.6% | 2.8% (inactive) | 77.6% (active) | 57.7% (active) | 2.6% (inactive) | 96.6% (active) | 87.2% (active) | 67.4% (active)
13 | COc1ccc([C@@H]2CC(=O)c3c(O)cc(O[C@@H]4O[C@H](CO[C@@H]5O[C@@H](C)[C@H](O)[C@@H](O)[C@@H]5O)[C@@H](O)[C@H](O)[C@@H]4O)cc3O2)cc1O | 1.6% (inactive) | 2.4% | -0.9% (inactive) | -10.2% (inactive) | -4.7% (inactive) | -1% (inactive) | -1.6% (inactive) | -2.4% (inactive) | 41.4% (inactive)
14 | Nc1ccc2c(c1)CN1C(=O)c3ccccc3C1=N2 | 3.6% (inactive) | -0.3% | 4.2% (inactive) | 44.4% (inactive) | 44.6% (active) | 2% (inactive) | 13.1% (inactive) | 79.4% (active) | 28.1% (inactive)
15 | OCC=Cc1ccccc1 | -2.6% (inactive) | -1% | 9.1% (inactive) | -8.2% (inactive) | 0.4% (inactive) | -1.9% (inactive) | -0.4% (inactive) | -0.8% (inactive) | -7.9% (inactive)
16 | O=C1OC2(c3ccccc31)c1cc(Br)c(O)c(Br)c1Oc1c2cc(Br)c(O)c1Br | -0.8% (inactive) | -2.9% | 0.5% (inactive) | 32.8% (inactive) | -24.2% (inactive) | 17.7% (inactive) | 7.8% (inactive) | 24.1% (inactive) | -5.4% (inactive)
17 | O=C1CCC(=O)N1CO | -2.4% (inactive) | -0.7% | 3.1% (inactive) | -0.6% (inactive) | -5.1% (inactive) | -1.4% (inactive) | 1.8% (inactive) | 9.6% (inactive) | -2.7% (inactive)
18 | Cc1ccc(C(=O)Oc2ccc(C(O)CNC(C)(C)C)cc2OC(=O)c2ccc(C)cc2)cc1 (stereo not given) | 31.3% (inactive) | 1.1% | 4.5% (inactive) | 79.2% (active) | 107% (active) | -1.5% (inactive) | 75.9% (active) | 137% (active) | 102% (active)
19 | CC(=O)CC/C=C(\C)CC/C=C(\C)CC/C=C(\C)CCC=C(C)C | 2.6% (inactive) | 1.2% | -2.1% (inactive) | -2.15% (inactive) | 19.6% (inactive) | -1.7% (inactive) | -35.4% (inactive) | 34.2% (active) | 0.15% (inactive)
20 | CC[C@@H]([C@H](C)O)n1ncn(-c2ccc(N3CCN(c4ccc(OC[C@@H]5CO[C@@](Cn6cncn6)(c6ccc(F)cc6F)C5)cc4)CC3)cc2)c1=O | 51.6% (active) | 8.2% | 1.4% (inactive) | 11.8% (inactive) | 97.9% (active) | 4.8% (inactive) | 77.7% (active) | 83.8% (active) | 24.1% (inactive)
21 | CCCOC(=O)c1cc(O)c(O)c(O)c1 | 4.2% (inactive) | 1.9% | -1.6% (inactive) | 43.1% (inactive) | 71.3% (active) | -2.1% (inactive) | 35.1% (inactive) | 78.3% (active) | 58.4% (active)
22 | CCC(C(=O)O)c1ccc(N2Cc3ccccc3C2=O)cc1 (stereo not given) | 0.8% (inactive) | -0.1% | 1.25% (inactive) | 15.4% (inactive) | -24.8% (inactive) | 1% (inactive) | -4.3% (inactive) | -8.7% (inactive) | -10% (inactive)
23 | C=CCNc1nc(NCC=C)nc(N2CCN(C(c3ccc(F)cc3)c3ccc(F)cc3)CC2)n1 | 0.3% (inactive) | -1% | -0.6% (inactive) | 50.3% (active) | 17.9% (inactive) | -3.9% (inactive) | 49.1% (inactive) | 56.9% (active) | 49.4% (inactive)
24 | O=C1NC(c2ccccc2)(c2ccccc2)C(=O)N1COP(=O)(O)O | 1.6% (inactive) | 3.6% | -0.5% (inactive) | -27% (inactive) | -13% (inactive) | 5.2% (inactive) | -8.63% (inactive) | -3.4% (inactive) | -11% (inactive)
25 | CCC(=O)O[C@]1(C(=O)COC)[C@@H](C)C[C@H]2[C@@H]3CCC4=CC(=O)C=C[C@]4(C)C3(F)[C@@H](O)C[C@@]21C (stereo not given in full) | 1.5% (inactive) | 0.5% | 1.1% (inactive) | -69.2% (inactive) | 6.6% (inactive) | -0.3% (inactive) | -4.8% (inactive) | 6% (inactive) | -2.9% (inactive)
26 | CCOC(=O)c1ccc(NC(=O)CN2CCCCC2)cc1 | 0.5% (inactive) | -1.8% | 3.5% (inactive) | 18.5% (inactive) | 0.1% (inactive) | 0.9% (inactive) | 50.7% (active) | 24.7% (inactive) | 5.8% (inactive)
27 | NCCC(=O)[N-][C@@H](Cc1cnc[nH]1)C(=O)O.[Zn] | -0.4% (inactive) | -0.2% | -0.8% (inactive) | -1.2% (inactive) | 9.1% (inactive) | 1.7% (inactive) | -12.4% (inactive) | -14.8% (inactive) | 5.9% (inactive)
28 | CN1CCN(CCC(=O)N2c3ccccc3Sc3ccc(C(F)(F)F)cc32)CC1 | 2.3% (inactive) | 2.1% | 16.1% (inactive) | 72.7% (active) | 19.7% (inactive) | 11.5% (inactive) | 60% (active) | 117% (active) | 57.8% (active)
29 | CCOC(=O)COc1ccc2c(C)c(CCN(CC)CC)c(=O)oc2c1Cl | -2.3% (inactive) | -0.4% | 0% (inactive) | -5% (inactive) | 45.5% (active) | 2.5% (inactive) | 15.1% (inactive) | 7.8% (inactive) | -17.9% (inactive)
30 | O=C(/C=C/c1ccc(O)c(O)c1)O[C@@H]1C[C@@](OC(=O)/C=C/c2ccc(O)c(O)c2)(C(=O)O)C[C@@H](O)[C@@H]1O | 0.7% (inactive) | 0.9% | -0.6% (inactive) | -72.8% (inactive) | 8.1% (inactive) | 3.7% (inactive) | 6.6% (inactive) | 6.5% (inactive) | -13.6% (inactive)
